“And” between values parts separate entries of the source, which are not always exact repeats. Equal values may be shown once. More than one record can exist for a structure, and the calls need not agree. The source made the active and inactive calls. The calls were made as follows: active = hit-call score of the fitted dose curve at least 0.9, where 1 is the maximum; inactive = score below 0.9.
How the values were obtained:
[1] = ATG_AP_1_CIS: Attagene CIS-FACTORIAL HepG2 Assay for human Activator Protein 1 (AP-1) (AID 2282931); conditions: HepG2 Attagene cis-factorial AP-1 reporter mRNA; actives raise or lower the signal
How it was run: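 Fluorescence of labelled PCR fragments separated by capillary electrophoresis gives reporter mRNA levels. HepG2 with transfected cis-regulated reporter units, 24 h exposure; DMSO serves as baseline for bidirectional curve fits.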

[2] = ATG_AP_2_CIS: Attagene CIS-FACTORIAL HepG2 Assay for human Activator Protein 2 (AP-2) (AID 2282932); conditions: HepG2 AP-2 cis-reporter, Attagene transcription factor profiling; actives raise or lower the signal
How it was run: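 Transiently transfected HepG2 cells are exposed to chemical for 24 h. Reporter transcripts are then measured as fluorescence following RT-PCR and capillary separation, and gain- or loss-of-signal is fitted relative to DMSO.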

[3] = ATG_BRE_CIS: Attagene CIS-FACTORIAL HepG2 Assay for human Bone Morphogenetic Protein (BMP) Response Element (BRE) (AID 2282933); conditions: HepG2 BMP response element reporter, Attagene transcription factor profiling; actives raise or lower the signal
How it was run: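 Gain- or loss-of-signal was derived by bidirectional fitting against DMSO controls. The signal came from reporter mRNA, measured by RT-PCR and capillary electrophoresis, in HepG2 cells transiently carrying multiple reporter units and dosed for 24 h.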

[4] = molecular target: Retinoic acid receptor alpha (Homo sapiens) (UniProt P10276); assay: ATG_DR5_RAR_CIS: Attagene CIS-FACTORIAL HepG2 Assay for human Retinoic Acid Receptor Alpha (RARE), DR5 submotif (AID 2282934); conditions: HepG2 Attagene cis-factorial RARE DR5 reporter, mRNA; actives raise or lower the signal;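 as to AC50: reporter responds to endogenous RAR alpha beta and gamma in HepG2 not RARA alone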
Sequence of Retinoic acid receptor alpha (Homo sapiens) (P10276 whole entry, looked up): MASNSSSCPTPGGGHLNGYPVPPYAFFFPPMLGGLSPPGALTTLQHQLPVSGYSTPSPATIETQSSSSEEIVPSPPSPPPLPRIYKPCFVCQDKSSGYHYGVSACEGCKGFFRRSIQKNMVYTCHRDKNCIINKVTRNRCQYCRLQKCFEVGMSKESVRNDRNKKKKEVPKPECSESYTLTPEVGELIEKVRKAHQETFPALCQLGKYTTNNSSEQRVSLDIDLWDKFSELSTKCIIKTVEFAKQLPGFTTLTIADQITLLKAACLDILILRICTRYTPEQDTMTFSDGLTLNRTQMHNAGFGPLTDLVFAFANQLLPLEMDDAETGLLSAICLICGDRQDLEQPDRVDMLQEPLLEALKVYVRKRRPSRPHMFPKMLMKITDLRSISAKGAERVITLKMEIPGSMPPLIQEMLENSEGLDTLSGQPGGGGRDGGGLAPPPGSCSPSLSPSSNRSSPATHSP
How it was run: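 Transient MRTU transfection of HepG2; 24 h compound treatment; TriZol RNA, oligo(dT) RT, PCR, FAM labelling, capillary electrophoresis. Bidirectional fit vs DMSO. Endogenous TF activity at DR5 RARE.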

[5] = molecular target: Transcription factor E2F1 (Homo sapiens) (UniProt Q01094); assay: ATG_E2F_CIS: Attagene CIS-FACTORIAL HepG2 Assay for human E2F Transcription Factor 1 (AID 2282935); conditions: HepG2 Attagene cis-reporter, E2F reporter RNA transcripts; actives raise or lower the signal
Sequence of Transcription factor E2F1 (Homo sapiens) (Q01094 whole entry, looked up): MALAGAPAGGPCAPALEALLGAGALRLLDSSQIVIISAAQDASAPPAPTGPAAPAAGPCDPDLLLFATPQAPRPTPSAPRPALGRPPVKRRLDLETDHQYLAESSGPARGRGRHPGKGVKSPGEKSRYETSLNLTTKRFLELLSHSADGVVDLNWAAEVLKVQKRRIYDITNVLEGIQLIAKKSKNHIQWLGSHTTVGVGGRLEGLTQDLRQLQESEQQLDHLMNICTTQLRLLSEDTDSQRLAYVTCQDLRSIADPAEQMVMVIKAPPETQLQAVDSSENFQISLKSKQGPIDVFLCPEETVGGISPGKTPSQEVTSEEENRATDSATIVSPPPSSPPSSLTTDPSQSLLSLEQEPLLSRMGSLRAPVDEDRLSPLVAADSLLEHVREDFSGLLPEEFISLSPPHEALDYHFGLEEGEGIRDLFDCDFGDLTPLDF
How it was run: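 Fluorescent RT-PCR products, digested with HpaI for 2 h at 37 C, are separated by capillary electrophoresis. Source RNA comes from transfected HepG2 cultures treated for 24 h.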

[6] = ATG_E_Box_CIS: Attagene CIS-FACTORIAL HepG2 Assay for human Enhancer Box (E-box) (AID 2282936); conditions: HepG2 E-box cis-reporter transcription, actives raise or lower the signal
How it was run: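 Fluorescent reporter fragments separated by capillary electrophoresis gave the signal; mRNA came from HepG2 cells transfected with cis-element reporters and treated 24 h. Curves fitted bidirectionally relative to DMSO controls.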

[7] = ATG_M_61_CIS: Attagene CIS-FACTORIAL HepG2 Assay for M61 Transcription Factor (Internal Marker) (AID 2282937); conditions: HepG2 Attagene CIS-FACTORIAL M61 internal marker reporter; actives raise or lower the signal
How it was run: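 This endpoint serves as an internal background control within a multiplexed HepG2 cis-reporter panel. Cells are exposed for 24 h; reporter mRNA is amplified, fluorescently labelled and sized by capillary electrophoresis, with DMSO as negative control.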

[8] = ATG_EGR_CIS: Attagene CIS-FACTORIAL HepG2 Assay for human Early Growth Response 1 (EGR1) (AID 2282938); conditions: HepG2 Attagene CIS-FACTORIAL EGR reporter mRNA; actives raise or lower the signal
How it was run: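 HepG2, transient MRTU transfection (cis promoters), 24 h compound. RNA → RT (oligo-dT) → PCR → 6-FAM labelling → HpaI cut → CE fluorescence. Bidirectional fit, DMSO baseline.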

[9] = ATG_M_19_CIS: Attagene CIS-FACTORIAL HepG2 Assay for M19 Transcription Factor (Internal Marker) (AID 2282939); conditions: HepG2 Attagene CIS-FACTORIAL M19 internal marker reporter; actives raise or lower the signal
How it was run: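 Following a 24 h exposure, RNA from transfected HepG2 cells was reverse-transcribed, PCR-amplified with reporter-specific primers, end-labelled with 6-FAM and HpaI-digested before capillary separation. Values represent gain or loss versus DMSO.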

[10] = ATG_ERE_CIS: Attagene CIS-FACTORIAL HepG2 Assay for Estrogen Response Element (ERE) (AID 2282940); conditions: HepG2 ERE cis-reporter, Attagene RNA transcript; actives raise or lower the signal
How it was run: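 HepG2, transient cis-reporter units, 24 h exposure. RNA isolated, oligo(dT) RT, reporter-specific PCR, FAM extension, HpaI cut, CE detection. Gain/loss-of-signal vs DMSO.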

[11] = ATG_Ets_CIS: Attagene CIS-FACTORIAL HepG2 Assay for human Erythroblast Transformation Specific (ETS) (AID 2282941); conditions: HepG2 ETS cis-reporter transcription, actives raise or lower the signal
How it was run: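 RT-PCR/capillary electrophoresis fluorescence read-out of reporter mRNA; HepG2 transient multi-reporter transfection; 24 h compound exposure; gain or loss of signal fitted bidirectionally relative to DMSO.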

[12] = molecular target: Hepatocyte nuclear factor 3-beta (Homo sapiens) (UniProt Q9Y261); assay: ATG_FoxA2_CIS: Attagene CIS-FACTORIAL HepG2 Assay for human Forkhead box A2 (FOXA2) (AID 2282942); conditions: HepG2 cis-reporter transcription factor activity, 24 h; actives raise or lower the signal
Sequence of Hepatocyte nuclear factor 3-beta (Homo sapiens) (Q9Y261 whole entry, looked up): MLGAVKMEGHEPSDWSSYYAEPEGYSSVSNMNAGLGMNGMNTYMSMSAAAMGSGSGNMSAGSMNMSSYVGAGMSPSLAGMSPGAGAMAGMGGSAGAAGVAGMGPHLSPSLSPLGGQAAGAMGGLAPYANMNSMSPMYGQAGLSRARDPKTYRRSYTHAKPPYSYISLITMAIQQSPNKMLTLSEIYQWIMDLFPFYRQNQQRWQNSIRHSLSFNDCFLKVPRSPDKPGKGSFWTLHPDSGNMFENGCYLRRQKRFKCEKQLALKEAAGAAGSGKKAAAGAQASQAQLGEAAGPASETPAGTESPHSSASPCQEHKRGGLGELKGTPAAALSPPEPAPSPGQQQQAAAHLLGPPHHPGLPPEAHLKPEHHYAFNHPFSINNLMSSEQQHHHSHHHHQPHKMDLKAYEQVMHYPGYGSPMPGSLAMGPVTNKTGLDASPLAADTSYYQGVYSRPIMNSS
How it was run: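 Cells: HepG2, transient multiplex reporter transfection. Exposure 24 h. Detection: reporter-specific RT-PCR, fluorescent labelling, restriction digest, capillary electrophoresis. Analysis: bidirectional curve fit, DMSO as negative control.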

[13] = ATG_FoxO_CIS: Attagene CIS-FACTORIAL HepG2 Assay for human Forkhead box O (FoxO) (AID 2282943); conditions: HepG2 Attagene cis-reporter, FoxO element, mRNA; actives raise or lower the signal
How it was run: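 HepG2, transient MRTU transfection (cis element, endogenous TFs). Dose 24 h. TriZol RNA → oligo(dT) RT → PCR → 6-FAM primer extension → HpaI cut → CE. Gain/loss vs DMSO.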

[14] = ATG_GATA_CIS: Attagene CIS-FACTORIAL HepG2 Assay for human GATA Binding Protein (AID 2282944); conditions: HepG2 GATA cis-element reporter, Attagene multiplex mRNA; actives raise or lower the signal
How it was run: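 DMSO serves as negative control and baseline for bidirectional fitting of reporter mRNA changes. HepG2 cells bearing transiently transfected cis-promoter reporters were exposed 24 h; transcripts detected via RT-PCR and capillary electrophoresis.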

[15] = ATG_GLI_CIS: Attagene CIS-FACTORIAL HepG2 Assay for human Zinc Finger Protein GLI1 (AID 2282945); conditions: HepG2, Attagene cis-factorial reporter mRNA, GLI element; actives raise or lower the signal
How it was run: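 Bidirectional curve fits relative to DMSO, using reporter mRNA levels from RT-PCR plus capillary electrophoresis. Cells were HepG2 transiently carrying cis-regulated reporter constructs, harvested 24 h after dosing.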

[16] = ATG_GRE_CIS: Attagene CIS-FACTORIAL HepG2 Assay for human Glucocorticoid Response Elements (GRE) (AID 2282947); conditions: HepG2 GRE cis-reporter, Attagene multiplex mRNA; actives raise or lower the signal
How it was run: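 Multiplexed cis-reporter mRNA induction, HepG2, 24 h post-dose. RT-PCR, FAM-labelled, HpaI-digested amplicons by CE. Bidirectional fit vs DMSO.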

[17] = ATG_ISRE_CIS: Attagene CIS-FACTORIAL HepG2 Assay for human Interferon Regulatory Factor 1 (IRF1) binding to an Interferon-Stimulated Response Element (ISRE) (AID 2282948); conditions: HepG2 ISRE cis-reporter (Attagene), mRNA transcription readout; actives raise or lower the signal
How it was run: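 Read-out: fluorescent RT-PCR products resolved by capillary electrophoresis, reporting endogenous transcription factor activity via ISRE-driven reporter mRNA in transfected HepG2 cells dosed for 24 h; gain or loss fitted relative to DMSO.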

[18] = ATG_M_32_CIS: Attagene CIS-FACTORIAL HepG2 Assay for M32 Transcription Factor (Internal Marker) (AID 2282949); conditions: HepG2 Attagene cis-factorial M32 reporter, mRNA; actives raise or lower the signal;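 also: background control marker of the multiplexed CIS panel rather than a real target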
How it was run: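 Using DMSO as baseline, bidirectional curve fits were applied to reporter mRNA signals. These came from transiently transfected HepG2 cells exposed for 24 h, with RNA analysed by RT-PCR, FAM primer extension, HpaI digestion and CE.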

[19] = ATG_M_06_CIS: Attagene CIS-FACTORIAL HepG2 Assay for M06 Transcription Factor (Internal Marker) (AID 2282950); conditions: HepG2 Attagene CIS-FACTORIAL M06 internal marker reporter; actives raise or lower the signal
How it was run: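 Fluorescence-labelled RT-PCR products from cis-promoter reporter units, cut with HpaI and resolved by capillary electrophoresis, give the signal. Cells are human HepG2, dosed for 24 h. Serves as background control, fitted relative to DMSO.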

[20] = molecular target: Bile acid receptor (Homo sapiens) (UniProt Q96RI1); assay: ATG_IR1_CIS: Attagene CIS-FACTORIAL HepG2 Assay for human Nuclear Receptor Subfamily 1 Group H Member 4 (NR1H4), IR1 submotif (AID 2282946); conditions: IR1 reporter transcription, actives raise or lower the signal
Sequence of Bile acid receptor (Homo sapiens) (Q96RI1 whole entry, looked up): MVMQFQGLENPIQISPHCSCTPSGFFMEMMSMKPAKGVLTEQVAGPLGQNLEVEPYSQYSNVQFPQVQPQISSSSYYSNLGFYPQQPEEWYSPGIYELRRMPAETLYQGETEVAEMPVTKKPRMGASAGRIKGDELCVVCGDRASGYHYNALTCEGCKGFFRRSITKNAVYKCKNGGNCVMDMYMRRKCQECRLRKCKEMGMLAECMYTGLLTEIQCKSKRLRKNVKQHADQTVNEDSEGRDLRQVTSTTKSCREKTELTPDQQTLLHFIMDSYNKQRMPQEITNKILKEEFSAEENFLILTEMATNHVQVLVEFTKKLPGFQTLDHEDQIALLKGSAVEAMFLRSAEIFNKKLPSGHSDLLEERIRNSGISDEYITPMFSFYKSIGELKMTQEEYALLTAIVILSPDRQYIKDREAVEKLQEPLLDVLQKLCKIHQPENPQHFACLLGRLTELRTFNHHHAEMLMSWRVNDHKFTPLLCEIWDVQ
How it was run: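 HepG2 cells transiently transfected with multiplexed cis-element reporter units read endogenous transcription factor activity. After 24 h compound exposure, reporter mRNA was quantified by RT-PCR, fluorescent labelling, HpaI digestion and capillary electrophoresis; bidirectional fitting versus DMSO baseline.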

Measured: AC50

CC(C#N)CCC#N (stereo not drawn)
not listed: [20]
inactive: all other assays above

ClC(Cl)=C(Cl)C(Cl)=C(Cl)Cl
active: [2] 165 µM | [8] 131 µM | [13] 180 µM | [15] 158 µM | [16] 165 µM | [17] 100 µM
not listed: [20]
inactive: all other assays above

O=C(OC1CCCCC1)c1ccccc1C(=O)OC1CCCCC1
active: [1] 38.1 µM | [3] 67.5 µM | [5] 187 µM | [8] 25.1 µM | [10] 29.2 µM | [20] 28.9 µM
inactive: all other assays above

CCSC(C)CC1CC(=O)C(C(CC)=NOC/C=C/Cl)=C(O)C1 (stereo not drawn)
inactive: all assays above

CCOC(=O)/C=C(C)/C=C/C[C@@H](C)CCCC(C)C
inactive: [3] | [7] | [10] | [11] | [12] | [13] | [17] | [19]
active: [1] 100 µM | [2] 46.9 µM | [4] 33.4 µM | [5] 180 µM | [6] 106 µM | [8] 158 µM | [9] 157 µM | [14] 158 µM | [15] 149 µM | [20] 41 µM | [16] 74.7 µM | [18] 157 µM

C[C@]12CCC(=O)C[C@@H]1CC[C@@H]1[C@@H]2CC[C@]2(C)[C@@H](O)CC[C@@H]12
inactive: [1] | [2] | [3] | [4] | [5] | [6] | [7] | [8] | [9] | [11] | [12] | [13] | [14] | [15] | [16] | [17] | [18] | [19]
active: [3] 65.4 µM and 87 µM | [6] 24 µM and 23.2 µM and 13.8 µM

CNC(=O)O/N=C/C(C)(C)S(C)=O (stereo not drawn)
active: [1] 73 µM | [10] 84.1 µM
inactive: all other assays above

O=C(Nc1ccc2[nH]ccc2c1)c1cc2cc(F)ccc2n1Cc1cccc(F)c1
active: [1] 7.29 µM | [6] 19.2 µM | [8] 11 µM | [9] 13.7 µM | [20] 2.93 µM | [16] 17.6 µM | [17] 18.2 µM
inactive: all other assays above

O=Cc1cccc(Oc2ccccc2)c1
not listed: [20]
inactive: all other assays above

COc1ccc(OC)c(C=O)c1
inactive: all assays above

O=C(c1ccccc1)C(Cl)Cl
active: [1] 53.4 µM | [6] 10.9 µM | [8] 26.6 µM | [13] 26.4 µM | [20] 5.81 µM | [17] 14.9 µM
inactive: all other assays above

CC(C)(c1ccc(OCC2CO2)cc1)c1ccc(OCC2CO2)cc1 (stereo not drawn)
active: [1] 53.9 µM | [6] 52.4 µM | [8] 33.4 µM | [17] 58 µM
not listed: [20]
inactive: all other assays above

COP(=O)(OC)O/C(=C\Cl)c1cc(Cl)c(Cl)cc1Cl
active: [1] 62.4 µM | [2] 26.9 µM | [3] 70.3 µM | [8] 37 µM | [10] 4.11 µM | [15] 130 µM | [17] 47 µM
not listed: [16]
inactive: all other assays above

C[C@@H]1C[C@@H]([C@H](O)CC2CC(=O)NC(=O)C2)C(=O)[C@@H](C)C1
active: [1] 24.1 µM and 11.9 µM | [3] 16.6 µM and 5.79 µM and 22.8 µM | [5] 573 nM and 632 nM | [11] 6.31 µM [middle of 4 runs] | [12] 10.1 µM | [20] 0.304 µM
inactive: [1] | [3] | [5] | [7] | [8] | [9] | [12] | [14] | [15] | [20] | [18] | [19]

Source: PubChem BioAssay (EPA / NIEHS)
